Our source for the inhibition values is PubChem BioAssay.

The inhibition is the relative decrease from the control value, in per cent.

The structures appear in SMILES notation. Calls of active or inactive are those of the source.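 Rule for the calls: active = mean inhibition above 46.68%, the untreated control wells mean plus 3 SD; inactive = the rest.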

For the test, the target named is Nuclear receptor coactivator 1 (Homo sapiens) (UniProt Q15788). Description: NCOA1 GAL4-fusion reporter inhibition – cell-based, luminescence, quadruplicate, confirmation (AID 588820).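 Note: 0% = DMSO wells and 100% = gossypol 36 µM treated wells.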 As to conditions: HEK293 GAL4-SRC1 luciferase reporter, at 3.6 µM, active compounds read high. Background: A reporter such as luciferase makes a cellular process visible.
Sequence of Nuclear receptor coactivator 1 (Homo sapiens) (Q15788 whole entry, looked up, the tested form may be a part): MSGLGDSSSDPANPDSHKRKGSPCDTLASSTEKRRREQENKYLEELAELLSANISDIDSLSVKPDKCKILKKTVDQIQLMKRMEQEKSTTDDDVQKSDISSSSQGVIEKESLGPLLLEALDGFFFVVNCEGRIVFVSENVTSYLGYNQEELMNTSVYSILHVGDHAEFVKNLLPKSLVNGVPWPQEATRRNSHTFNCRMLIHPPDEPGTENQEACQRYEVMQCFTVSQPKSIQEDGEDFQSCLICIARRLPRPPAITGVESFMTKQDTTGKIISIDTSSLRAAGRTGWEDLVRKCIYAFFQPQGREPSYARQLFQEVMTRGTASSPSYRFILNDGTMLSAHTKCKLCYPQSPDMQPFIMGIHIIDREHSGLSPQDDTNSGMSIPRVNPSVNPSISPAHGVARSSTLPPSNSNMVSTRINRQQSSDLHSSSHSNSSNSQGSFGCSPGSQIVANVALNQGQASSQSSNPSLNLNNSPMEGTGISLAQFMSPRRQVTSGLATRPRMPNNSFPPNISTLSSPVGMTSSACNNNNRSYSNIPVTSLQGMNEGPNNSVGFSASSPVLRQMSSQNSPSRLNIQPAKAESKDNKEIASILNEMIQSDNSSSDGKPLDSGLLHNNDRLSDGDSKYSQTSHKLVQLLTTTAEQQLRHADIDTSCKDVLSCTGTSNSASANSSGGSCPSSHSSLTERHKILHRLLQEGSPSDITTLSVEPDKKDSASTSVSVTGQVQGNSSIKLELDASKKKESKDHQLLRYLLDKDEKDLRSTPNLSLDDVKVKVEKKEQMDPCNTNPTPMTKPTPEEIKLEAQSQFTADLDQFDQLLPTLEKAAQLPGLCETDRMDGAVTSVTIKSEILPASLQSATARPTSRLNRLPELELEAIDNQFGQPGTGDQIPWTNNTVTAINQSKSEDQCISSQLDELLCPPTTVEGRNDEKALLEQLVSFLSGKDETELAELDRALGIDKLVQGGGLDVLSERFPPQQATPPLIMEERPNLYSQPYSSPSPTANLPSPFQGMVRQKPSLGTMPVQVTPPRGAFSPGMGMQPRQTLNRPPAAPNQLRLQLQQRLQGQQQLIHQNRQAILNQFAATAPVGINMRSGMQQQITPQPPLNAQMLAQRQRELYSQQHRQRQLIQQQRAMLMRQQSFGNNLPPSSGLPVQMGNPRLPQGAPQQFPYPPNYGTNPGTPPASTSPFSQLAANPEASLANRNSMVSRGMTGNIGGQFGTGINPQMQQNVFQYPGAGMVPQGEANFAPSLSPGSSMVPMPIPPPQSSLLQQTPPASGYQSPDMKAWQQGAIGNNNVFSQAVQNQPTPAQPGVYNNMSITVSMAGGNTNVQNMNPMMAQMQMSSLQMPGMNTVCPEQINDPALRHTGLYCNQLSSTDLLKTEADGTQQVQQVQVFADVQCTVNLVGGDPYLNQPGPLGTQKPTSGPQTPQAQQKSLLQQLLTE
As to `CCCC(=O)NC(c1ccc(C)cc1)c1ccc2cccnc2c1O` (stereo not given), the inhibition was 61.4% (active).

Take `Cc1nn(C(C)(C)C)c(C)c1/C=N/OC(=O)Nc1ccc(Cl)cc1`: the inhibition is 87.3% (active). Regarding `O=C(Nc1nc(-c2ccccc2)cs1)c1ccccc1NS(=O)(=O)c1ccc(F)cc1`, the inhibition was 45% (inactive).

Take `CCCCCCCn1c2c(c(=N)c3c1CCC3)CCCC2`: the inhibition was 56.2% (active). As for `CC(=NNC(=S)Nc1ccccc1)c1ccccn1`, the inhibition is -15.4% (inactive). The result for `O=NN(CC(=O)NNc1ccccc1)CC(=O)NNc1ccccc1` reads 9.03% (inactive); that for `CC1(C)N=C(N)N=C(N)N1CCCCc1ccccc1`, 56.8% (active). The same measure for `Cc1ccc(/C=C/C(=O)c2c(C)cc(C)[nH]c2=O)cc1`: 47% (active); for `COc1ccc(N=C(NN)c2ccc3ccccc3n2)cc1`: -105% (inactive); for `O=[N+]([O-])c1cc(CN2CCN(c3ccccc3)CC2)c(O)c2ncccc12`: 9.05% (inactive).

`N=C1C=CC(=C(c2ccc(N)cc2)c2ccc(N)cc2)C=C1`: the inhibition was 45.2% (inactive). The result for `C=C1C(=O)c2sccc2C(c2ccc(OC)c(OC)c2)C1COC(C)=O` (stereo not given) reads 6.09% (inactive); that for `Cn1cnc([N+](=O)[O-])c1Sc1nc(N)nc2c1ncn2C1OC(CO)C(O)C1O` (stereo not given), -6.11% (inactive); that for `O=C(NC(Nc1nc2ccc([N+](=O)[O-])cc2s1)(C(F)(F)F)C(F)(F)F)c1cccnc1`, 26.9% (inactive). The same measure for `CC(=NNC(=S)Nc1ccccc1Cl)c1ccccn1`: 18.6% (inactive); for `CCN1/C(=C/c2ccc3cc(C)ccc3[n+]2CC)Sc2cc(C)c(C)cc21`: 18.8% (inactive); for `O=C1[C@@H]2Cc3c([nH]c4ccccc34)C(c3ccc([N+](=O)[O-])cc3)N2C(=O)CN1C1CC1` (stereo not given in full): 62.3% (active).

`Cc1ccc(-c2cn(-c3ccccc3)c3[n+]2CCCS3)cc1`: the inhibition is 9.91% (inactive). For `CC(=O)Nc1ccc(SCC(=O)c2cc(C)n(Cc3cccs3)c2C)cc1`, the inhibition was -1.59% (inactive). For the molecule `CN(Cc1cnc2nc(N)nc(N)c2n1)c1ccc(C(=O)NC(CCC(=O)O)C(=O)O)cc1` (stereo not given), the inhibition is 52.3% (active). The result for `COc1cccc(/C=N/Nc2ccc(C(=O)O)cc2)c1O` reads 12.8% (inactive); that for `c1ccc(-c2nn(-c3ccccc3)[n+](-c3ccccc3)n2)cc1`, -0.24% (inactive).

In the case of `Nc1nc(N)nc(-c2cc(O)ccc2O)n1`, the inhibition was 74.7% (active). The same measure for `O=C(Nc1ccc([N+](=O)[O-])cc1)c1ccc(Cn2cc([N+](=O)[O-])cn2)cc1`: 29.1% (inactive). For the molecule `CCn1cc(/C=C/c2cc[n+](C)cc2)c2ccccc21`, the inhibition was 3.02% (inactive). Consider `c1ccc(-c2cccc(-c3ccccn3)n2)nc1`, for which the inhibition was 56.6% (active). The same measure for `CCN1/C(=C/c2ccc3cccc(C)c3[n+]2CC)Sc2ccccc21`: 26% (inactive). The result for `CN(C)CCOc1ccc2c(c1)C(=O)C(=Cc1ncc([N+](=O)[O-])n1C)C2` reads 43% (inactive); that for `COc1ccc(C)cc1NC(=O)c1nnn(Cc2cccc(C(F)(F)F)c2)c1N`, 27.5% (inactive); that for `COc1cc(NS(C)(=O)=O)ccc1Nc1c2ccccc2nc2ccccc12`, 61.1% (active). The same measure for `COc1cccc(/C=N/Nc2ncnc3scc(-c4ccccc4)c23)c1O`: 76.8% (active); for `CCN1/C(=C/c2ccc3ccccc3[n+]2CC)C=Cc2ccccc21`: 55.5% (active); for `N=c1c2c(n(Cc3cccc(Cl)c3)c3c1CCC3)CCCC2`: 40.5% (inactive). For the molecule `CC(C)(O)C#Cc1ccc([C@@H]2C[C@H]3CN(c4ccccc4)C(=O)[C@]34CCCN24)s1`, the inhibition is 45.8% (inactive). In the case of `Oc1cccc2cc(Nc3ccccc3)cnc12`, the inhibition is 25.3% (inactive).

Turning to `COc1ccccc1C(=O)Nc1nc(-c2ccc(S(=O)(=O)N3CCOCC3)cc2)cs1`, the inhibition was 41.6% (inactive). The same measure for `Cc1ccc2ccc3cccnc3c2n1`: 12% (inactive). The same measure for `CCCCCCCCCn1ccc(=N)cc1`: 58.6% (active); for `Cc1ccc2[nH]c3nc(N/N=C/c4cccc(O)c4)nnc3c2c1`: 27.8% (inactive); for `CC1(C)CC(N2CCN(Cc3ccccc3)CC2)=CC(=[N+]2CCCCC2)C1`: -6.45% (inactive).
